Measurements as given in the supplement of paper PMC10849652.
About 8,800 targets were measured; listed, in parts, are those with a hit and a random draw of the rest. About 0.5% of all pairs of compound and target were hits. Values without a mark were called inactive.

Tests used:
Assay in all cases: log2 fold change, soluble protein after heating vs DMSO (PISA); higher = thermal stabilisation; K562 lysate, 10 uM; active = over 0.2 and 3.5 SD of the protein, either way, in both replicates (recomputed)
ibrutinib = compound: C=CC(=O)N1CCC[C@@H](n2nc(-c3ccc(Oc4ccccc4)cc3)c3c(N)ncnc32)C1 [ibrutinib]
In short: (§1)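 To prepare the extract, K562 pellets were dounce-homogenised in PBS pH 7.4 with 1 mM MgCl2, giving crude material at 1 mg/mL protein. This was treated with 10 μM compound for 30 min, then heated in aliquots for 3 min over 48°C-58°C before pooling and addition of NP-40 to 0.5% at 4°C. Centrifugation at 21,000xg for 90 min left soluble protein in the supernatant, which TMTpro 16plex LC-MS/MS quantified with equalised channel sums. Results are log-two fold changes in thermal stability compared with solvent controls, from duplicates.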

[1] = compound: CC(=O)c1cnc2ccc(-c3cc(Cl)c(O)c(Cl)c3)nc2c1N[C@H]1CC[C@H](CN(C)C)CC1
In short: as §1

ralimetinib = compound: CC(C)(C)Cn1c(N)nc2ccc(-c3[nH]c(C(C)(C)C)nc3-c3ccc(F)cc3)nc21 [ralimetinib]
In short: as §1

[2] = compound: CC(C)(O)CC(=O)NCCn1ccc2ncnc(Nc3ccc(Oc4cccc(C(F)(F)F)c4)c(Cl)c3)c21
In short: as §1

[3] = compound: CC(C)C1=C2N=C(C=C(N2N=C1)NCC3=CC=CC=C3)NCCCCCCN
In short: as §1

[4] = compound: CC1=C(C(CC(=O)N1)C2=CC=C(C=C2)C(F)(F)F)C(=O)NC3=C(C=C4C(=C3)C=NN4)F
In short: as §1

[5] = compound: CC1=C(C2=C(C=C1)C(=O)C3=CC=CC=C3N2CCCN)C
In short: as §1

[6] = compound: CC1=C(C=C(C=C1)NC(=O)C2=CC(=CC=C2)C(C)(C)C#N)NC3=CC4=C(C=C3)N=CN(C4=O)C
In short: as §1

[7] = compound: CC1=C(C=C(C=C1)NC(=O)C2=CC(=CC=C2)N(C)C)NC(=O)C3=CC=C(C=C3)O
In short: as §1

[8] = compound: CC1=CC=C(C=C1)SC2=C3C=C(SC3=CN=C2)C(=O)N
In short: as §1

Chain of UniProt P14314 (P14314 whole entry, looked up): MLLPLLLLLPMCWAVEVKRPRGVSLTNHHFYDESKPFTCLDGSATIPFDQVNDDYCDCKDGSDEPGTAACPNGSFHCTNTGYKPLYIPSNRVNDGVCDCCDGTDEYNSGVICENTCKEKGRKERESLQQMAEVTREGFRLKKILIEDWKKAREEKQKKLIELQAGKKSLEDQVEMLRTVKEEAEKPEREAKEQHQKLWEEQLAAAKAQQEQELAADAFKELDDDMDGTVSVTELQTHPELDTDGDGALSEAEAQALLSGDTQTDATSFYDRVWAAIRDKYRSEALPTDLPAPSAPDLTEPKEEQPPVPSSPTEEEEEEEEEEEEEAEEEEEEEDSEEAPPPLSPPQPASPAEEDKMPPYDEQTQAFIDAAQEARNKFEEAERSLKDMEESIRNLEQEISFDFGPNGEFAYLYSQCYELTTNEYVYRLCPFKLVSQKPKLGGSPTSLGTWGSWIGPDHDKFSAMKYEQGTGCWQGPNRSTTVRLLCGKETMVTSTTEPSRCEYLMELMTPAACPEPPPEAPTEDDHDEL
Chain of UniProt O00541 (O00541 whole entry, looked up): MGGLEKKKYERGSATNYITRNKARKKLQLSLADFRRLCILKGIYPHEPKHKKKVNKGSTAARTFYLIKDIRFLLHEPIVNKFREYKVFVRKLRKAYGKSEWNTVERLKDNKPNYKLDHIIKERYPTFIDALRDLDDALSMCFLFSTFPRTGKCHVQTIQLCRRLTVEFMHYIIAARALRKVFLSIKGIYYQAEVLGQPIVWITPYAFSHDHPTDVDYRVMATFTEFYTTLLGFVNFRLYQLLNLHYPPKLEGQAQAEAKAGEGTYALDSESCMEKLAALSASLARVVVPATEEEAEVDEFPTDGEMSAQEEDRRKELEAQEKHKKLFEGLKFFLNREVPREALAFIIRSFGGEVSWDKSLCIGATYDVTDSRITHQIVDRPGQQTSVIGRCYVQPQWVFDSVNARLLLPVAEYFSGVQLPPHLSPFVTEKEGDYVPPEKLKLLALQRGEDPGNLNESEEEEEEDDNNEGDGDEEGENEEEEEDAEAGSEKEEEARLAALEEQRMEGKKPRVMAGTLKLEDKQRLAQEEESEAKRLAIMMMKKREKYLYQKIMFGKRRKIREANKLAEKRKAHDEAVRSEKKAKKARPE
Chain of UniProt P28340 (P28340 whole entry, looked up): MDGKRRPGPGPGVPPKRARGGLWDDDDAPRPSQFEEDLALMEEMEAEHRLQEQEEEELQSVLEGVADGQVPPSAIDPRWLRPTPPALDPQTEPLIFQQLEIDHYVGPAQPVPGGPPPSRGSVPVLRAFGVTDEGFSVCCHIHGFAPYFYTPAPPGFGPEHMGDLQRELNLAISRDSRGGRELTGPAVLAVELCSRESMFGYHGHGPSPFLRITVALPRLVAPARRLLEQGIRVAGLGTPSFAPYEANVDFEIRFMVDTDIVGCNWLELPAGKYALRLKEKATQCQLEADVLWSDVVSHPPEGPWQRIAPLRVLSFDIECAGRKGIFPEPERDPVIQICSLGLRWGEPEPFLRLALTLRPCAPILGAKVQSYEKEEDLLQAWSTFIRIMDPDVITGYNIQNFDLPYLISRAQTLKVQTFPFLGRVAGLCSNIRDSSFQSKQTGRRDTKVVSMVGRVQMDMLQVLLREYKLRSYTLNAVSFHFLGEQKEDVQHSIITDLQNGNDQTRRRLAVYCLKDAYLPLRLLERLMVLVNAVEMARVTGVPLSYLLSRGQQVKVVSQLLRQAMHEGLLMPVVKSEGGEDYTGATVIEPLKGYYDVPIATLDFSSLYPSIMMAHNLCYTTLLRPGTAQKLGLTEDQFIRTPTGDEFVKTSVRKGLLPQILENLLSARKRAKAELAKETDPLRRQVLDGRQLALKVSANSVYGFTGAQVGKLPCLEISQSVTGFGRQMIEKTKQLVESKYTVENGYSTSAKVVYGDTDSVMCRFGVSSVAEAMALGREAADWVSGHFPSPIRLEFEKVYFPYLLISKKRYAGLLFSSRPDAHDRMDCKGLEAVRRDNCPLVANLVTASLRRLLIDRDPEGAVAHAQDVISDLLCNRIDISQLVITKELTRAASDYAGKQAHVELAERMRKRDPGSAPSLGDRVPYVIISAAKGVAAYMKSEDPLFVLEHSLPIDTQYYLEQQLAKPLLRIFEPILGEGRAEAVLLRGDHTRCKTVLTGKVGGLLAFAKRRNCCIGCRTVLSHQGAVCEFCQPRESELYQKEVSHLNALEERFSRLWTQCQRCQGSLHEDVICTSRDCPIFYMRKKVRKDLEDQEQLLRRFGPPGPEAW
Chain of UniProt Q8TBX8 (Q8TBX8 whole entry, looked up): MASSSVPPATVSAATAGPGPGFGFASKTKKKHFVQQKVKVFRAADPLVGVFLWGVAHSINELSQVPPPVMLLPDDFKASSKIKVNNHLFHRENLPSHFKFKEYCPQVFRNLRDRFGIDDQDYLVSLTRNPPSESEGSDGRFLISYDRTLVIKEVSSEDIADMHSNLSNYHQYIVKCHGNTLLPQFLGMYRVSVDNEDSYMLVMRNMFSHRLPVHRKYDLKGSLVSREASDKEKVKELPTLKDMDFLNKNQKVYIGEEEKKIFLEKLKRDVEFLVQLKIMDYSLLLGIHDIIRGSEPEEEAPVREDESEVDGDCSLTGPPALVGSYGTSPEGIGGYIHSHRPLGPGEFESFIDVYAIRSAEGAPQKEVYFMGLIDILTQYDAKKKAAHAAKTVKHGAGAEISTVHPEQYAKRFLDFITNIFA
Chain of UniProt P48426 (P48426 whole entry, looked up): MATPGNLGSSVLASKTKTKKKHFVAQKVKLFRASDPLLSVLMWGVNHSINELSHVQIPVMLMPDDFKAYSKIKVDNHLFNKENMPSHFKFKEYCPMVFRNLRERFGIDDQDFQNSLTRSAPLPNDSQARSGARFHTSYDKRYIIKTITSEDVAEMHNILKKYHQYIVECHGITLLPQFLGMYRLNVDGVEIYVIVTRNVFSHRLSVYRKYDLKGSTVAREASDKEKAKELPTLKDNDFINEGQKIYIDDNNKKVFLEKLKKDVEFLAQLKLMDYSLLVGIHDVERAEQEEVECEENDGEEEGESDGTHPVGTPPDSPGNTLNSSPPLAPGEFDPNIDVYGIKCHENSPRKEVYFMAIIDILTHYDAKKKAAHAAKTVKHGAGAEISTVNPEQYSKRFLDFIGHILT
Chain of UniProt Q15366 (Q15366 whole entry, looked up): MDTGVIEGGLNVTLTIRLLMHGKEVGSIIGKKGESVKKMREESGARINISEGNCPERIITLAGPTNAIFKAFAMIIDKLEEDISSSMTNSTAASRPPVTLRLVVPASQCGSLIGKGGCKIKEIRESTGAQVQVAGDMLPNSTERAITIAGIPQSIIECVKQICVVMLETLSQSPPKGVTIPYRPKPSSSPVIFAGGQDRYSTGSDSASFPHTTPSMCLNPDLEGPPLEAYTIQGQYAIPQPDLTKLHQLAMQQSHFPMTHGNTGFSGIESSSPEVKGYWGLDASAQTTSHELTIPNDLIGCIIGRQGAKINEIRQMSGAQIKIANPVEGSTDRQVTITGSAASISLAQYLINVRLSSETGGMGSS
Chain of UniProt P54278 (P54278 whole entry, looked up): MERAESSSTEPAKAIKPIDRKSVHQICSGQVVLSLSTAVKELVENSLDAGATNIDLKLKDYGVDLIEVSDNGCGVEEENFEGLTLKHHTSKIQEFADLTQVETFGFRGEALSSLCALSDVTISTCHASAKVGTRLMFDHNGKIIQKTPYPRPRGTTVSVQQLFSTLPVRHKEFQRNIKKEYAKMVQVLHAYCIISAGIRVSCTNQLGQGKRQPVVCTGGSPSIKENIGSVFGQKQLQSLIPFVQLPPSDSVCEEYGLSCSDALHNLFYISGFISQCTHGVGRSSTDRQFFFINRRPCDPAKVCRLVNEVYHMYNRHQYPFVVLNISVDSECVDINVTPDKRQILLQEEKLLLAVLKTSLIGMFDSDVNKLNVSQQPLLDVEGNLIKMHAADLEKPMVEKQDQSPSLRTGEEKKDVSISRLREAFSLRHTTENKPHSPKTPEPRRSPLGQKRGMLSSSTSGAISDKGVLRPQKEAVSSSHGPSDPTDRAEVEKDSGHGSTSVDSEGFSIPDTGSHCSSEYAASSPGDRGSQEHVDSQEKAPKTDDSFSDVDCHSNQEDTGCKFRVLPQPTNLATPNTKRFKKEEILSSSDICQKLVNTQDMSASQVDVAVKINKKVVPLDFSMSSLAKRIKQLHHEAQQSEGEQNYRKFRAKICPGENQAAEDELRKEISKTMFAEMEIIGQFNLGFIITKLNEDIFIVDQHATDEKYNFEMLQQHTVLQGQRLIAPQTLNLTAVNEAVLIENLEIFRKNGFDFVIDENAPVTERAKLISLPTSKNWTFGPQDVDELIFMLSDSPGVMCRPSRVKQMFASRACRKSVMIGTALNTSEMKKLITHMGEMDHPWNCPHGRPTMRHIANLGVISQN
Chain of UniProt Q96C36 (Q96C36 whole entry, looked up): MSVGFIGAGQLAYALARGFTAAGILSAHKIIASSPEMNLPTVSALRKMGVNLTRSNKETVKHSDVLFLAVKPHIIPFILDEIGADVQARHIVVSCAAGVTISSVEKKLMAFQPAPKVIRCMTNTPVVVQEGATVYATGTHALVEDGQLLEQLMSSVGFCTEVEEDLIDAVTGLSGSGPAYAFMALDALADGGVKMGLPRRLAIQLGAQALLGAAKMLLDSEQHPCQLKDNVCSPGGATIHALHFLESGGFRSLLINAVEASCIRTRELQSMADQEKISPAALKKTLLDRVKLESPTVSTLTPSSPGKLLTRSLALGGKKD
Chain of UniProt Q8NAV1 (Q8NAV1 whole entry, looked up): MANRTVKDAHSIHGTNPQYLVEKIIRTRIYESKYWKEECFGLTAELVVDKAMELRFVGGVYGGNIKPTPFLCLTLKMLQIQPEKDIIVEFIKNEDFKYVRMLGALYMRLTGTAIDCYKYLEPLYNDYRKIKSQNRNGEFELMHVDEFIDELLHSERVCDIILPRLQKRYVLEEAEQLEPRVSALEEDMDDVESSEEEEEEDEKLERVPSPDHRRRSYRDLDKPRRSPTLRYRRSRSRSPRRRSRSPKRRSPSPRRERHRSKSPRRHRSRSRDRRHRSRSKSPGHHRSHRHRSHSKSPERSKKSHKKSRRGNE

Target	log2 fold change (ibrutinib)	log2 fold change [1]	log2 fold change (ralimetinib)	log2 fold change [2]	log2 fold change [3]	log2 fold change [4]	log2 fold change [5]	log2 fold change [6]	log2 fold change [7]	log2 fold change [8]
PIK3R1 (UniProt P27986)	-0.018	0.302	-0.003	-0.06	-0.008	-0.006	0.027	-0.013	-0.006	0.019
PIR (UniProt O00625)	0.029	-0.01	-0.017	0.019	0.254 (active)	-0.034	0.007	-0.003	0.232	-0.022
PES1 (UniProt O00541)	0.016	0.017	0.031	-0.03	0.006	0.013	-0.052	0.012	0.003	0.007
PHLDB1 (UniProt Q86UU1)	0.05	0.049	-0.094	0.096	-0.021	0.004	-0.009	0.114	-0.001	0.156
PHACTR4 isoform 2 (UniProt Q8IZ21)	-0.009	-0.005	-0.009	-0.047	-0.019	0.025	-0.028	0.021	-0.016	-0.01
PKP3 isoform 2 (UniProt Q9Y446)	0.005	-0.022	-0.028	0.009	-0.006	0.014	0.021	0.004	-0.019	0.052
PRKCSH (UniProt P14314)	-0.008	0.01	0.007	0.019	-0.026	-0.004	0.047	-0.057	0.001	0
PI4K2A (UniProt Q9BTU6)	-0.017	0.044	0.002	-0.037	-0.006	-0.028	0.028	-0.06	0	-0.009
POLR2G (UniProt P62487)	-0.01	-0.001	0.027	-0.017	-0.028	-0.015	0.02	0.029	-0.008	-0.01
PRKCD (UniProt Q05655)	0.021	0.162	0.01	-0.005	0.006	0.027	-0.012	-0.004	0.038	0.04
POC5 (UniProt Q8NA72)	0.013	-0.063	0.062	-0.029	0.101	0.015	0.026	-0.015	0	-0.02
PTPN6 isoform 4 (UniProt P29350)	0.051	-0.077	0.045	-0.026	0.019	0	-0.081	-0.031	0.011	0.054
PYCR2 (UniProt Q96C36)	0.012	0.002	-0.007	-0.032	-0.007	-0.026	0.001	0.013	-0.017	-0.016
PIP4P2 (UniProt Q8N4L2)	0.034	0.138	-0.025	-0.023	-0.08	-0.015	-0.061	0.013	0.008	-0.096
PRPF38A (UniProt Q8NAV1)	0	-0.001	0.01	-0.011	0.054	0.027	-0.128	0.094	-0.075	0.018
PIP4K2C (UniProt Q8TBX8)	0.012	0.277	0.039	-0.055	-0.055	-0.047	-0.027	0.03	-0.027	-0.031
PIP4K2A (UniProt P48426)	-0.052	0.086	0.032	-0.053	-0.043	-0.017	-0.019	-0.002	-0.028	-0.026
PRMT7 (UniProt Q9NVM4)	0.043	-0.016	0.042	-0.01	0.017	0	-0.008	0.013	0.031	0.008
PXMP4 (UniProt Q9Y6I8)	-0.022	0	0.012	-0.076	-0.18	-0.008	0.066	0.234	-0.007	0.023
PIP5K1A (UniProt Q99755)	0.012	0.201	-0.053	0.001	0	0.056	-0.127	0.105	0.02	-0.053
POLR3E (UniProt Q9NVU0)	0.02	0.018	0.043	-0.006	0.029	0.025	-0.021	-0.004	0.003	0.007
PMS2 (UniProt P54278)	0.027	0.032	0.046	-0.047	0.069	-0.038	-0.049	-0.019	-0.004	0.002
PRKD2 isoform 3 (UniProt Q9BZL6)	0.026	-0.065	0.019	-0.122	0.045	0.04	-0.111	-0.034	0.046	0.007
POLD1 (UniProt P28340)	-0.003	0.014	0.035	0.018	0	0.005	-0.012	0.005	0.02	-0.032
POMP (UniProt Q9Y244)	-0.025	-0.043	-0.001	-0.033	-0.013	0.016	-0.09	0.048	0.027	-0.001
PGGT1B (UniProt P53609)	-0.018	0.004	-0.015	0.03	-0.092	0.002	0.032	-0.039	-0.011	0.007
PCBP2 isoform 8 (UniProt Q15366)	0.15	0.003	-0.003	-0.041	-0.005	-0.011	-0.007	0.071	-0.05	-0.043
PICALM (UniProt Q13492)	-0.023	0.011	-0.025	-0.039	-0.004	-0.018	0.004	0.021	-0.004	-0.005
PTGS1 isoform 6 (UniProt P23219)	0.109	0.022	-0.001	-0.075	-0.043	0.023	-0.039	0.023	-0.011	-0.026
